Results on five molecules are retold here after PubChem BioAssay.

Test [1] is described as follows: small molecules captured by biotinylated probe aFSTL3 – biochemical, small-molecule microarray, fluorescence 635/667, stem cell growth factor project, primary screen (AID 1064).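 Further: measures binding of the biotinylated anti-FSTL3 antibody to printed compounds.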 To be noted: higher = more signal.
Test [2] in a line: binders from COS7 lysate, DM2A8 probe, primary screen, torsin A project, cell lysate, small-molecule microarray, fluorescence 635/667 (AID 1065). The following applies: higher = more signal, COS7 lysate expressing mutant human TOR1A.
Test [3] is described as follows: small molecules captured by biotinylated probe aFGF2 – biochemical, small-molecule microarray, fluorescence 635/667, stem cell growth factor project, primary screen (AID 1067).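 Further: measures binding of biotinylated aFGF2 protein to printed compounds on slides; z-score merges feature fluorescence and signal-to-noise across triplicate slides.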 The following applies: higher = more signal.
Test [4] in a line: small molecules captured by biotinylated probe aFGF10 – biochemical, small-molecule microarray, fluorescence 635/667, stem cell growth factor project, primary screen (AID 1071).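 Further: score merges 667 nm spot intensity and signal to noise from triplicate slides.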 To be noted: higher = more signal.
The target of test [5] is Neurogenic locus notch homolog protein 2 (Homo sapiens) (UniProt Q04721). Briefly: small molecules binding Notch2 protein – biochemical, small-molecule microarray, 635 nm fluorescence, stem cell growth factors, primary screen (AID 1073). To be noted: higher = more signal.
Test [6] deals with Pro-neuregulin-1, membrane-bound isoform (Homo sapiens) (UniProt Q02297). Briefly: small molecules binding neuregulin-1 protein – biochemical, small-molecule microarray, fluorescence 635/667, psychiatric disease protein project, primary screen (AID 1075).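 Further: score combines 667 nm spot fluorescence with signal to noise.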 The following applies: NRG1 binding, 635 nm fluorescence, higher = more signal.
Pro-neuregulin-1, membrane-bound isoform (Homo sapiens), sequence (Q02297 whole entry, looked up, the tested form may be a part, canonical isoform): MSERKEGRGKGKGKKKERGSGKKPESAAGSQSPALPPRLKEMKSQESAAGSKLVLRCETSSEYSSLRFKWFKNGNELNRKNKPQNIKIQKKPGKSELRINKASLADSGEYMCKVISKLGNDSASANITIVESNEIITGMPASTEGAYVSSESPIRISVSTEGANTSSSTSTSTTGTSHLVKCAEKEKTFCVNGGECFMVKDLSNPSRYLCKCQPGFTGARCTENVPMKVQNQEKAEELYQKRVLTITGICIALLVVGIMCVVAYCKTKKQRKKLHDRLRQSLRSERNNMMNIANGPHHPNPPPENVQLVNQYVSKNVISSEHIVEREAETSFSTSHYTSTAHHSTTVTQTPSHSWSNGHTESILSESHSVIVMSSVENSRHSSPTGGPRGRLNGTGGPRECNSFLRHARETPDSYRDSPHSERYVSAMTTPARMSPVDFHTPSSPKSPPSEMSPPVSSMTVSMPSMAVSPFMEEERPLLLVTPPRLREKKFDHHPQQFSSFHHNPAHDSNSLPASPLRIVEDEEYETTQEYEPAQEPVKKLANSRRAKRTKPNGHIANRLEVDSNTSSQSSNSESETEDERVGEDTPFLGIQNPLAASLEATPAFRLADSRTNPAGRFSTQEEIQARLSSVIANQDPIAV
For test [7], the system named is Neuregulin-1 EGF-like domain. In words: small molecules binding NRG1 EGF domain – biochemical, small-molecule microarray, 635 nm fluorescence, primary screen (AID 1081).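 Further: binding of the protein to compounds printed on small-molecule microarray slides.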 The following applies: higher = more signal.
Test [8] can be described thus: FRG1 expression reporter modulators in myotubes – cell-based, C2C12 myotubes, firefly/Renilla luciferase, luminescence, FRG1 inhibition for FSHD, primary screen (AID 1084). To be noted: FRG1 promoter luciferase, higher = more signal, called active from +8 up or from −8 down.
Test [9] can be described thus: small molecules captured by biotinylated probe aFST – biochemical, small-molecule microarray, fluorescence 635/667, stem cell growth factor project, primary screen (AID 1086).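 Further: score merges 667 nm fluorescence with signal-to-noise of each printed compound spot.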 To be noted: higher = more signal.
Test [10] can be described thus: binders of probe aHhip on microarray, primary screen, stem cell growth factor project, biochemical, small-molecule microarray, fluorescence 635/667 (AID 1087).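 Further: score merges spot fluorescence at 667nm with spot signal to noise ratio.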 To be noted: higher = more signal.
For test [11], the system named is PRMT1 (protein arginine N-methyltransferase 1). In words: small molecules binding arginine methyltransferase PRMT1 – biochemical, small-molecule microarray, 635 nm fluorescence, primary screen (AID 1088).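 Further: binding of Prmt1 protein to compounds spotted on small-molecule microarray slides.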 The following applies: higher = more signal.
The nature of test [12]: growth effects on S. cerevisiae YJM789 – YJM789 clinical isolate, OD600, 24 h, basal, primary screen (AID 1089).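 Further: growth of clinical yeast isolate S. cerevisiae YJM 789 seeded 1000 cells per well; test concentration not given here.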 The following applies: higher = more signal, called active from +8 up or from −8 down.
A short description of test [13]: S. pombe growth modifiers, basal conditions – strain 972, OD600, 24 h, no modulator, primary screen (AID 1090).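 Further: basal condition with compound alone and no growth modifier present; test concentration not given here.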 The following applies: S. pombe 972 growth, higher = more signal, called active from +8 up or from −8 down.
Test [14] is described as follows: budding yeast growth modifiers under rapamycin – strain BY4716, OD600, 96 h, primary screen (AID 1091). Further: test concentration not given here. The following applies: S. cerevisiae BY4716 + rapamycin, higher = more signal, called active from +8 up or from −8 down.
Test [15] addresses Torsin-1A-interacting protein 2 (Homo sapiens) (UniProt Q8NFQ8). Briefly: small molecules binding lysate-expressed LULL1 – cell lysate, human LULL1 lysate, 635/667 nm fluorescence, primary screen (AID 1092).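 Further: probe is lysate of COS7 cells overexpressing human LULL1; score merges per-feature 667 nm fluorescence with signal-to-noise.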 To be noted: small-molecule microarray, hLULL1 lysate binding, 635 nm fluorescence; higher = more signal.
Test [16] is described as follows: optical density change of DRC41 E. coli – strain DRC41, OD650, 24 h, E. coli filamentation project, primary screen (AID 1093).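 Further: MC1000 strain lacking acrAB efflux and sulA so SOS filamentation is blocked; test concentration not given here.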 To be noted: E. coli DRC41 growth, higher = more signal, called active from +8 up or from −8 down.
Test [17] can be described thus: probe aLefty2 binding to arrayed compounds – biochemical, biotinylated probe, 635/667 nm fluorescence, primary screen (AID 1094).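 Further: score merges spot fluorescence near 667 nm with spot signal-to-noise ratio.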 The following applies: small-molecule microarray, higher = more signal.
The subject of test [18] is Noggin (protein binding on small-molecule microarray). In words: small molecules binding Noggin protein – biochemical, 635/667 nm fluorescence, primary screen (AID 1095).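 Further: score merges 667 nm feature fluorescence with signal to noise over triplicate slides.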 The following applies: 635 nm fluorescence, higher = more signal.
The target of test [19] is Neurogenic locus notch homolog protein 3 (Homo sapiens) (UniProt Q9UM47). In words: small molecules binding NOTCH3 protein – biochemical, 635/667 nm fluorescence, primary screen (AID 1096). The following applies: small-molecule microarray, 635 nm fluorescence, higher = more signal.
Neurogenic locus notch homolog protein 3 (Homo sapiens), sequence (Q9UM47 whole entry, looked up): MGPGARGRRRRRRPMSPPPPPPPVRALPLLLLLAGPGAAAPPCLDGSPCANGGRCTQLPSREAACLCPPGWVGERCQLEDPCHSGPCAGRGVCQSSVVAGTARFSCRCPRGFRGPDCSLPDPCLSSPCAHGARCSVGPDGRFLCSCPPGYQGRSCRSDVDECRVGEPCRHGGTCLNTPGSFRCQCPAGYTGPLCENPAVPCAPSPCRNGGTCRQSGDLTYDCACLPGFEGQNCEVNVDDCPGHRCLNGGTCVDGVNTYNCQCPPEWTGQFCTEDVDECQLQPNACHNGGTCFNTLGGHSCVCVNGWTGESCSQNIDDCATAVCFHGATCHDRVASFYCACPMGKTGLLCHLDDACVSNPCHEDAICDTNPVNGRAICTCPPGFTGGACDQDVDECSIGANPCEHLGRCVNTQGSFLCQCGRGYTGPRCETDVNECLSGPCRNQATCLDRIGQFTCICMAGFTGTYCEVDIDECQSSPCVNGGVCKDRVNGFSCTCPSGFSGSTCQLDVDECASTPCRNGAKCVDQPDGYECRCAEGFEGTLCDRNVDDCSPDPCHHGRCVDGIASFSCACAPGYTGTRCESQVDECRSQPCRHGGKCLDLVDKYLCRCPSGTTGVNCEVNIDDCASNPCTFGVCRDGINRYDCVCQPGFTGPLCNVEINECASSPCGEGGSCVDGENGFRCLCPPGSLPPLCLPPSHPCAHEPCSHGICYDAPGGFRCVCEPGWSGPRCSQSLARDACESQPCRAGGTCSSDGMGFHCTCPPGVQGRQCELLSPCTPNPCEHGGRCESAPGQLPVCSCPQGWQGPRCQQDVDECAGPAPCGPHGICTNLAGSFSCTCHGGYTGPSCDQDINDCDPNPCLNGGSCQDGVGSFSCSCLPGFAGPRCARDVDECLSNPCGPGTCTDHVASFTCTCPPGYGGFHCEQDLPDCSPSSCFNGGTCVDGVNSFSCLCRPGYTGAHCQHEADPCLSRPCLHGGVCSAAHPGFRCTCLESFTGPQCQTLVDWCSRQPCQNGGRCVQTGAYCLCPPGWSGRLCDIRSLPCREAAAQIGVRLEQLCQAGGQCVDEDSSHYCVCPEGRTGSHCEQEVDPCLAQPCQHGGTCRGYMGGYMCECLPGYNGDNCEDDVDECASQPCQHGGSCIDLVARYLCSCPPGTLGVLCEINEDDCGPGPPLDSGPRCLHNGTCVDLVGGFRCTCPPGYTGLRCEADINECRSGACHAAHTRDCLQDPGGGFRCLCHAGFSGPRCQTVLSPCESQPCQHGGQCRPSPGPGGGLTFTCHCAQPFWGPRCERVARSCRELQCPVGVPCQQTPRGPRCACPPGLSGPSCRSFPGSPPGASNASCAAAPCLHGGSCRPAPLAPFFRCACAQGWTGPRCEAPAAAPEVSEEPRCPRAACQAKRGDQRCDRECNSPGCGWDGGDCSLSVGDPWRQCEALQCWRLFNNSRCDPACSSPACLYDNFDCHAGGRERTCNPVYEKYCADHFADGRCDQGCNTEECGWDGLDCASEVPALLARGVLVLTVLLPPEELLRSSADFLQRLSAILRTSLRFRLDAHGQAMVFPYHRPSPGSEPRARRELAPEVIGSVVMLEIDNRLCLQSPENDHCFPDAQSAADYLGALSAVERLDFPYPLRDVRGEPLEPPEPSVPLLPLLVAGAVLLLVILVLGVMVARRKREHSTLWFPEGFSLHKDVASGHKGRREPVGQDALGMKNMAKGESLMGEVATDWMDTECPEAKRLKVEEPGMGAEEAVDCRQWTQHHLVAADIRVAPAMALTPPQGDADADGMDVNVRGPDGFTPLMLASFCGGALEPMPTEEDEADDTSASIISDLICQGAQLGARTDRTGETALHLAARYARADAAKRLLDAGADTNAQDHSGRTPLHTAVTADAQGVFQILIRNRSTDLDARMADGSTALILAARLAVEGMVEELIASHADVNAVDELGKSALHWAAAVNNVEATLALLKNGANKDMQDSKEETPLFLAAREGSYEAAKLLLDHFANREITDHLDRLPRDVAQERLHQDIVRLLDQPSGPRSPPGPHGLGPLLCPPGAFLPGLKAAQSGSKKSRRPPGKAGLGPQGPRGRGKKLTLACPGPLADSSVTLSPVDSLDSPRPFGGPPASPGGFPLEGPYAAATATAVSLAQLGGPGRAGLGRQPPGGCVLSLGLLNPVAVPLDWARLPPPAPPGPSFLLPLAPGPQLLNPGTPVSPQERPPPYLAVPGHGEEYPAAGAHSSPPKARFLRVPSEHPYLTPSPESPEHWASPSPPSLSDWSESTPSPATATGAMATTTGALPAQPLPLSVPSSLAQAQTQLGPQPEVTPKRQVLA
Test [20] in a line: probe aEGFR binding to arrayed compounds – biochemical, biotinylated probe, 635/667 nm fluorescence, primary screen (AID 1097).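 Further: probe is a biotinylated anti-EGFR antibody binding compounds printed on slides; score combines fluorescence near 667 nm and signal to noise of each spot.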 To be noted: small-molecule microarray, higher = more signal.

Activity calls are given as the source filed them.

Torsin-1A-interacting protein 2 (Homo sapiens), sequence (Q8NFQ8 whole entry, looked up): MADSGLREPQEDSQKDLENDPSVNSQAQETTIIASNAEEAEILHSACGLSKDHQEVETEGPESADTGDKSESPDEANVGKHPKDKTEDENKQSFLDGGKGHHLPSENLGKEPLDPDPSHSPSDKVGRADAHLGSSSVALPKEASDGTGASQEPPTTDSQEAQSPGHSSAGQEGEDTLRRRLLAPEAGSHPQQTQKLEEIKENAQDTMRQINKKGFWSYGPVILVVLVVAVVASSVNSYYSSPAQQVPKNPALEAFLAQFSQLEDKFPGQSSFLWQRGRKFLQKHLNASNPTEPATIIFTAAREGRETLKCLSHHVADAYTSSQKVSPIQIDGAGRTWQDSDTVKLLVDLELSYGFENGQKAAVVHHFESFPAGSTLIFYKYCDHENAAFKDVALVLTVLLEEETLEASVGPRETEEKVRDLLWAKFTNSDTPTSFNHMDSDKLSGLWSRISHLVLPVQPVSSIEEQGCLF

As for `CCOC1=C2C(CN(S(=O)(=O)c3ccc(C)cc3)C2c2ccc(C)cc2)C2C(=O)N(c3ccccc3)C(=O)C2C1` (stereo not given), the composite z-score in test [1] is -0.208; in test [2], -0.155; in [3], -0.0074; in [4], 0.347; in test [5], 1.25; in test [6], 0.752. Further, the composite z-score was 1.03 in test [7]; 0.585 in test [9]; -0.0618 in [10]; 0.952 in test [11]; 1.96 in test [15]; -0.0515 in test [17]. Also, the results for the composite z-score in test [18], in test [19] and in test [20] were 0.257, 0.875 and 0.0414, respectively. Further, the z-score is -0.62 (inactive) in [8]; 0.218 (inactive) in test [12]; 1.86 (inactive) in test [13]; 0.852 (inactive) in [14]; 0.0696 (inactive) in [16].

Turning to `COc1cc2c(cc1OC)CN(C(=O)[C@H]1[C@@H]3C(=O)O[C@@H](c4ccccc4)[C@@H](c4ccccc4)N3[C@@H](c3ccc(O)cc3)[C@]13C(=O)Nc1ccc(C#CC4=CCCCC4)cc13)CC2`, the composite z-score in [1] was -0.0904; in [2], 1.36; in [3], 0.088; in test [4], 1.24; in test [5], 1.24; in [6] it was 1.33. Moreover, the composite z-score came out at 1.21 in test [7]; 0.827 in test [9]; 0.421 in [10]; 1.51 in test [11]; 2.83 in test [15]; 0.0857 in [17]. The composite z-score is 1.12 in test [18], 0.913 in [19] and 0.143 in test [20]. Moreover, the z-score in test [8] is -0.139 (inactive); in [12], 0.203 (inactive); in test [13] it was -2.16 (inactive); in test [14], 0.563 (inactive); in test [16], 1.64 (inactive).

Consider `O=C1O[C@H](c2ccccc2)[C@H](c2ccccc2)N2[C@H]1[C@@H](C(=O)Nc1nc3ccccc3s1)[C@]1(C(=O)Nc3ccc(C#CCCO)cc31)[C@H]2c1ccc(OCCO)cc1`, for which the composite z-score is -0.379 in [1]; 0.135 in [2]; 0.0401 in [3]; 1.14 in [4]; 1.19 in [5]; 0.887 in [6]. The composite z-score in test [7] is 0.975; in [9] it was 0.119; in test [10] it was 0.224; in [11] it was 1.55; in test [15] it was 3.19; in test [17], -0.137. For the same molecule, the composite z-score in [18] is 1.72; in [19], 1.12; in [20] it was -0.0368. Moreover, the z-score in [8] was -0.0455 (inactive); in test [12], 0.737 (inactive); in test [13] it was 0.933 (inactive); in [14], 2.84 (inactive); in [16] it was 0.0573 (inactive).

For the molecule `CCCC[C@@H]1C[C@H]1[C@@H](NC(=O)c1ccco1)c1ccc(C(=O)OC)cc1`, the composite z-score in test [1] is 0.238; in test [2], -0.0736; in [3], -0.124; in [4] it was 0.286; in [5] it was -0.253; in test [6], 0.0609. Also, the composite z-score in test [7] was -0.216; in test [9], 0.285; in [10], 0.379; in [11], 0.488; in test [15], 1.93; in test [17], 0.0258. The composite z-score in test [18] was -1.2; in test [19] it was -0.64; in test [20], -0.171. Moreover, the z-score in test [8] is -0.0679 (inactive); in test [12], -0.152 (inactive); in [13], -1.61 (inactive); in test [14], 0.06 (inactive); in test [16], -1.53 (inactive).

For the molecule `C=C(CCCC)C(=O)CC[C@@H](OC(=O)c1cccnc1)c1ccc(CO)o1`, the composite z-score is -0.45 in [1]; 0.0802 in [2]; -0.008 in test [3]; 0.601 in test [4]; 0.88 in test [5]; 1.05 in test [6]. Besides, the composite z-score in test [7] was 1.07; in test [9], 0.391; in test [10], 0.122; in test [11], 1.55; in test [15], 1.45; in test [17], -0.105. Moreover, the composite z-score in [18] amounted to 1.61; in test [19], 1.12; in [20], 0.021. Moreover, the z-score in [8] is -0.434 (inactive); in test [12], 0.544 (inactive); in test [13], 0.115 (inactive); in [14], 0.275 (inactive); in test [16] it was -0.211 (inactive).
